Sampled rows, rich in hits. Any-hit rate of the full collection: about 18%.
TDP1 inh: TDP1 (human) enzyme inhibition; Q9NUW8; recombinant TDP1, AlphaScreen DNA substrate cleavage; Potency, µM (series often up to 130 µM), for inactives: top-dose activity change, negative = inhibition, actives largely listed as inhibitors; 0.28% of 350,000 active; further: potency means the concentration at half of the fitted maximal effect; on the % scale 0 is the no-effect control and ±100 the full control effect; nearly all actives have a fitted effect of over 40% in size
Target sequence (Q9NUW8 whole entry, looked up): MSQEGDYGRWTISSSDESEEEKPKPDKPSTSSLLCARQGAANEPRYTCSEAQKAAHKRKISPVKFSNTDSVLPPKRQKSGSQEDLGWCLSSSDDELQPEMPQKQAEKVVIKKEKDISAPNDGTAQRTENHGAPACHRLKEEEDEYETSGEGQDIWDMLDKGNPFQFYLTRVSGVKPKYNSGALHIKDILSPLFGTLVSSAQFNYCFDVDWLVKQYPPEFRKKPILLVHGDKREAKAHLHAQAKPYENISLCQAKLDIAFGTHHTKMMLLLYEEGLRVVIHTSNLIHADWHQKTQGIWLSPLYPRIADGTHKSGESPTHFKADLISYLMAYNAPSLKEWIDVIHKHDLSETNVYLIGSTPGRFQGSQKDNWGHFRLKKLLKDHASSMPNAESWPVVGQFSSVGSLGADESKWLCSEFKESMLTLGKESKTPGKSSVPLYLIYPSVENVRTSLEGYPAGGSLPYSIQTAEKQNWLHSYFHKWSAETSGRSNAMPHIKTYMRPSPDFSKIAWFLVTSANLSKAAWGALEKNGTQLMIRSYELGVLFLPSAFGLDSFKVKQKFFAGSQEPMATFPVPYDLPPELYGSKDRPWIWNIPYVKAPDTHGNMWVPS
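E. coli-derived human Tdp1, 1 nM final. Cpd preinc 15 min RT; substrate 15 nM final, 5 min RT; AS bead mix 10 ug/ml final, 10 min RT. Signal loss = tyrosine-FITC cleavage. No-enzyme wells = max signal.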
DT40 TDP1 CPT: growth inhibition of DT40 Tdp1-/-;hTDP1 cells with camptothecin (screen for TDP1 inhibitors). chicken DT40 Tdp1-/-;hTDP1 cells + 20 nM CPT, ATP luminescence, 48 h. Potency, µM (highest dose often 46.2 µM), for inactives: top-dose activity change, negative = growth inhibition, actives largely listed as inhibitors. 12% of 420,000 active; further: potency means the concentration at half of the fitted maximal effect; on the % scale 0 is the no-effect control and ±100 the full control effect; nearly all actives have a fitted effect of over 55% in size
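Chicken DT40 Tdp1-/- cells stably complemented with human TDP1 were seeded at 400 cells/well in medium containing 20 nM camptothecin, exposed to pin-transferred compounds, and grown at 37 °C for at least 48 hr. Viability was read as ATP luminescence.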
TGFb inhibitor: blocks TGF-b signaling. HepG2 CAGA-GFP TGF-b/SMAD3 reporter, GFP fluorescence, 18 h; TGF-beta stimulated, 500 pg/mL final. Potency, µM (series often up to 46.1 µM), for inactives: at the top dose activity, negative = inhibition, usual class: inhibitors. 1.2% of 410,000 active; further: potency means the concentration at half of the fitted maximal effect; on the % scale 0 is the no-effect control and ±100 the full control effect; nearly all actives have a fitted effect of over 65% in size
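Smad-responsive CAGA-GFP expression was quantified in HEPG2 cells exposed to compounds and 500 pg/mL final TGF-beta for 18 h at 37 degrees C; unstimulated wells defined full inhibition.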
TDP1 cell noCPT: qHTS for Inhibitors of human tyrosyl-DNA phosphodiesterase 1 (TDP1): qHTS in cells in absence of CPT | DT40 Tdp1-/- hTDP1 cells, no CPT, ATP luminescence, 48 h | 15% of 420,000 active | AID 686978, 2013 | Potency, µM (series often up to 46.2 µM), without a hit: top-dose activity change, negative = growth inhibition, usual class: inhibitors; further: potency means the concentration at half of the fitted maximal effect; on the % scale 0 is the no-effect control and ±100 the full control effect; nearly all actives have a fitted effect of over 55% in size
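Seeded 400 DT40-hTDP1 cells/well (vehicle DMSO, no 20 nM CPT); pinned compounds; ≥48 hr at 37 °C; CellTiter-Glo luminescence as viability measure.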
HepG2 tox: counter-screen for TGF-b inhibitors: cytotoxicity in HepG2 cells. HepG2 CAGA-GFP viability, ATP luminescence, 18 h. Potency, µM (highest dose often 46.1 µM), for inactives: top-dose activity change, negative = cytotoxicity, actives largely listed as cytotoxic. 0.76% of 410,000 active. AID 588856; further: potency means the concentration at half of the fitted maximal effect
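HepG2 CAGA-GFP cells (1000/well, DMEM with 1% FBS) received compound, then TGF-beta at 500 pg/mL final, and were incubated 18 hours at 37 degrees C. Viability was read by CellTiter-Glo luminescence. Media-only wells were set as complete cell-killing and DMSO as no toxicity.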
IL-1B inflam inh: inhibitors of inflammasome signaling (IL-1 beta secretion); THP-1 LPS/ATP IL-1B secretion, AlphaLISA, 16 h; stronger effect = lower value; activity change, % at 57.5 µM; 4.7% of 360,000 active; in the data active means activity change below about -50%; inconclusive means mostly about -30% to -49%; further: on the % scale 0 is the no-effect control and ±100 the full control effect
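Secreted IL-1B measured by AlphaLISA bead assay after 16 h compound exposure of THP-1 cells; compounds (final up to 57.5 uM) added 1 h before LPS (250 ng/mL) and ATP (1.25 mM) stimulation; lower signal means less secretion.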
* marks the source's active call; other numbers are inactive results; u = inconclusive; x = no result shown; [ ] = dose if it differs, or a comment. Unless noted, the call rests on the fitted dose curve; in most records, active means well fitted curve in the direction sought with a large enough effect; inconclusive means small, poorly fitted or top-dose-only effect, or another doubt; inactive means no such curve, though single readings can be large; an effect the other way counts as inactive or inconclusive.

SMILES	TDP1 inh	DT40 TDP1 CPT	TGFb inhibitor	TDP1 cell noCPT	HepG2 tox	IL-1B inflam inh
O=C(O[C@@H](C(=O)O)[C@@H](OC(=O)c1ccccc1)C(=O)O)c1ccccc1	1%	2%	3%	-6%	1%	-8
CCc1nc2c(OCc3ccccc3C(=O)OC)cccn2c1N(C)C(=O)c1cccs1	x	u	-33%	29µM*	-36%	4
COc1ccc(NC2C=CS(=O)(=O)C2)c(OC)c1 (stereo not drawn)	7%	-16%	-3%	-14%	-9%	-61*
COc1ccc2ccccc2c1C1NC(=O)c2ccccc2N1 (stereo not drawn)	x	2.6µM*	u	3.7µM*	-27%	12
CCC(C)[C@H](NC(=O)C1CC(=O)N(c2ccc(OC)cc2)C1)C(=O)NC1CCCC1 (stereo partly drawn)	1%	-9%	6%	24%	0%	13
COc1ccc2[nH]c(C(=O)N3CCC(CO)(Cc4cccc(C(F)(F)F)c4)CC3)c(C)c2c1	x	u	u	21µM*	-81%	u
COc1ccccc1/C=C/C(=O)Nc1nc2n(n1)C(c1ccc(F)cc1)C=C(c1ccccc1)N2 (stereo not drawn)	9%	10µM*	9%	4.6µM*	-31%	x
C=CCn1c(SCC(=O)NC(N)=O)nnc1-c1cc2c(s1)CCC(CC)C2 (stereo not drawn)	-1%	-17%	6%	u	-9%	-21
CC(=O)C(Cc1ccccc1)NC(=O)CN1CCN(Cc2ccccc2)CC1 (stereo not drawn)	3%	-16%	0%	-24%	-7%	-9
CCN1C(=NCc2cc(OC)c(OC)c(OC)c2)N[C@@H](c2ccccc2)C(C(=O)OC)=C1C	0%	u	18%	-16%	3%	-13
COc1cc(NC(=O)c2c3c(nc4ccccc24)CCC3)cc(OC)c1	2%	-29%	-6%	-8%	-22%	13
Cc1cc(C(=O)Nc2ccc(Cl)cc2)c(C)n1-c1ccccc1	4%	0%	5%	-25%	-11%	-91*
CCCNC(=O)C1(C)CCCN(C(=O)c2c(F)ccc(C)c2F)C1 (stereo not drawn)	x	0%	1%	-16%	4%	20
S=C(NCC1CC1)N/N=C/c1ccccc1Cl	2%	u	0%	23µM*	-166%	6
COc1cccc(N2CCN(c3ccc4nnc(CCC(=O)Nc5cccc(C(C)=O)c5)n4n3)CC2)c1	-2%	16µM*	7%	u	7%	24
O=C(NC(=S)N1CCCCC1)c1cccs1	0%	u	-4%	15µM*	2%	-4
COc1cc2nc(Nc3ccc(C)c(C)c3)nc(N)c2cc1OC	5%	23µM*	u	15µM*	-68%	-98*
CCOc1ccc(NC(=O)CCN2CCN(C)CC2)cc1	4%	-4%	0%	1%	6%	6
CC(C)(C)c1ccc(C(=O)NNc2ncccc2-n2cccc2)cc1	1%	13µM*	9%	13µM*	-2%	-5
CC(C)(C)c1ccc(N2C(=O)CSC2c2cccnc2)cc1 (stereo not drawn)	3%	u	20%	8.2µM*	-15%	13
COc1ccc(-c2noc(N3CCCC(C(=O)Nc4cc(F)ccc4F)C3)n2)cc1 (stereo not drawn)	x	u	-4%	18µM*	-14%	0
COc1ccc(C(=O)/C=C/Nc2ccccn2)c(OC)c1	4%	-16%	10%	u	-1%	-63*
N#Cc1c(N)n(C2OC(CO)C(O)C2O)c2ncnc(N)c12 (stereo not drawn)	x	0.016µM*	u	0.021µM*	-42%	-102*
CCNC(=O)Cc1ccc(S(=O)(=O)N2CCOCC2)s1	1%	9%	u	8%	4%	15
Cc1ccc(S(=O)(=O)N(C)C[C@@H]2OCCCC[C@H](C)Oc3ccc(NC(=O)Nc4ccc(F)cc4)cc3C(=O)N([C@H](C)CO)C[C@H]2C)cc1	x	13µM*	4%	7.3µM*	1%	-29
SMILES	TDP1 inh	DT40 TDP1 CPT	TGFb inhibitor	TDP1 cell noCPT	HepG2 tox	IL-1B inflam inh
Cc1ccc(N2CCN(C(C(=O)Nc3c(C)cccc3C)c3ccccc3OC(F)(F)F)CC2)cc1 (stereo not drawn)	x	u	x	u	x	-22
COc1cccc2c1Oc1ncccc1N(C(=O)CCC(=O)NC(C)C)C2	0%	-6%	9%	4%	8%	x
COc1ccc(OC)c(NC(=O)CCc2nnc3ccc(N4CCC(C)CC4)nn23)c1	3%	-30%	-7%	u	-8%	-50*
O=C(c1csc2ccccc12)N1CCCCCC1	2%	21µM*	-10%	18µM*	1%	3
COCCNC(=O)C1CCCN(C(=O)c2ccc(F)c(C)c2)CC1 (stereo not drawn)	x	-12%	-6%	1%	-7%	-18
COc1ccc2[nH]c3c(c2c1)CCN1C(=O)C(CC(=O)NCCCN(C)C)C[C@H](C(=O)N(C(C)C)C(C)C)[C@@]31C (stereo partly drawn)	2%[56.1 µM]	-2%	-8%	-6%	-30%	-1
Clc1ccc(CCNC(c2nnc(-c3ccccc3)o2)c2ccccc2Cl)cc1 (stereo not drawn)	-2%	18µM*	u	23µM*	-16%	x
CCOC(=O)c1c(S(=O)(=O)N2CCC(C(=O)Nc3ccc(OCC)cc3)CC2)c(C)n(C)c1C	-2%	-8%	11%	-6%	-9%	x
CCc1nnc(NC(=O)c2ccc(Br)c(S(=O)(=O)N3CCOCC3)c2)s1	x	-9%	-3%	-29%	-7%	-15
O=C(c1ccc(F)cc1Cl)N(Cc1ccco1)C1CCS(=O)(=O)C1 (stereo not drawn)	0%[56.1 µM]	-6%	-11%	-4%	-5%	0
Cc1ccc(C)c(NC(=O)CSc2nccn2-c2cccc(C)c2C)c1	7%	18µM*	u	21µM*	-32%	x
COc1ccc(CNC(=S)N/N=C/c2ccc(OC)c(OC)c2)cc1	10%	3%	-7%	2%	-14%	8
CN(C)CC1(C)Cc2ccsc2C1O (stereo not drawn)	x	2%	19%	5%	8%	8
O=C(O)c1cnc2ccc(Cl)cc2n1	x	-3%	23%	-34%	0%	27

Assay outcomes (PubChem)
